Bioassay records (PubChem BioAssay)
Shown are actives, neighbours in structure and some others; about 7.5% of the full set was active somewhere.
FMDV antiviral: blocks foot and mouth disease virus; FMDV antiviral cell-based qHTS; Potency, µM (titrated, usually from 57.9 µM), actives largely listed as inhibitors; 410,000 tested, 1.2% active; calls by dose curve; tested in HEK293T cells; note: read-out not given here; nearly all actives have a fitted effect of over 45% in size
VACV mCherry inh: vaccinia inhibition (mCherry reporter). Vaccinia virus mCherry reporter infection, fluorescence. Potency, µM (doses to about 36.5 µM), actives largely listed as inhibitors. 310,000 tested, 0.63% active. AID 720579; calls by dose curve; tested in A549 cells; note: nearly all actives have a fitted effect of over 35% in size
HCMV antiviral: human cytomegalovirus inhibition | HFF cells, HCMV-luciferase reporter, 72 h; stronger effect = lower value | activity change, negative = inhibition, % at 57.5 µM | 410,000 tested, 4.5% active | AID 1259415; in the data active = activity change below about -60%; inconclusive = no clear call, values can overlap the other calls; inactive = above about -39%
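After 16 h attachment at 37C, HFF cells received test compound and HCMV-luciferase (1 PFU/cell); reporter luminescence read 72 h later, data normalized against buffer-only and known inhibitor Salinomycin.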
VACV Venus inh: inhibitors of vaccinia virus (Venus reporter) | Vaccinia virus Venus reporter expression, fluorescence | Potency, µM (doses to about 36.5 µM), actives largely listed as inhibitors | 330,000 tested, 0.46% active | AID 720580; calls by dose curve; tested in A549 cells; note: nearly all actives have a fitted effect of over 30% in size
HCV inh: inhibitors of hepatitis C virus infection | Potency, µM (doses to about 41.8 µM), actives largely listed as inhibitors | Huh7.5.1 HCVcc-Cre infection, luciferase reporter, 44 h | 340,000 tested, 3.4% active
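1,000 cells/well; 4 h culture; + compound; + HCVcc-Cre (~0.5 moi); 44 h; luciferase substrate, RT 15 min; read 15 sec.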
Giardia FBPA inh: inhibitors of Giardia lamblia fructose-1,6-bisphosphate aldolase. Potency, µM (titrated, usually from 59.6 µM), actives largely listed as inhibitors. purified Giardia FBPA. 290,000 tested, 0.71% active. A8B2U2; note: nearly all actives have a fitted effect of over 55% in size
Target sequence (A8B2U2 whole entry, looked up): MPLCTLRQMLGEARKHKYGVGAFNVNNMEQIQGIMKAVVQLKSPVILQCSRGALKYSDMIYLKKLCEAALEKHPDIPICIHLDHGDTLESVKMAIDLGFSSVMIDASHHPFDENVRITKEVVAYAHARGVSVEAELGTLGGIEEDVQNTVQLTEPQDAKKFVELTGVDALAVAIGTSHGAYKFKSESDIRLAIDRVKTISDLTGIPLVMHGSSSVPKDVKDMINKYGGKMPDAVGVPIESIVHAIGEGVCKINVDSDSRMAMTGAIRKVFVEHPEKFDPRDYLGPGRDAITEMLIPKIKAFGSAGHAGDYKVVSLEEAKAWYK
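Giardia FBPA (40 nM reagent) was preincubated 10 min at RT with compound (up to 57.5 uM final), then substrate plus GAPDH/TPI/NAD/arsenate coupling system with diaphorase/resazurin was added; resorufin fluorescence (525/598 nm) was read after 20 min.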
Hits are given with their value; 0 = inactive; ? = inconclusive; - = not tested or not shown; + = active, no number; [ ] = dose if it differs, or a comment. Unless noted, calls come from the whole dose curve; as a rule, active = well fitted curve in the direction sought with a large enough effect; inconclusive = small, poorly fitted or top-dose-only effect, or another doubt; inactive = no such curve, though single readings can be large; an effect the other way counts as inactive or inconclusive.

SMILES	FMDV antiviral	VACV mCherry inh	HCMV antiviral	VACV Venus inh	HCV inh	Giardia FBPA inh
CCCCn1c2nc3ccccc3nc2c2c(=O)n(CC(C)C)cnc21	0	0	-62	0	0	-
CCOC(=O)c1cnc2ccc(OCC)cc2c1NCc1ccccc1	?	0	-72.9	0	10µM	?
COc1ccc(S(=O)(=O)N(CC(=O)NCCC(C)C)c2ccccc2)cc1OC	0	0	?	0	0	0
CC(C)(C)OC(=O)N1CCN(C(=O)c2[nH]cnc2C(=O)N[C@@H](Cc2ccccc2)C(=O)OCc2ccccc2)CC1	0	0	?	0	0	0
COc1cccc(NC(=S)N(Cc2ccccn2)Cc2ccccc2Cl)c1	0	0	-60	0	?	0
CN(C)C(=O)c1ccc(NC(=O)COC(=O)Cn2cc(C(F)(F)F)ccc2=O)cc1	0	-	0	-	0	-
CN(C)S(=O)(=O)c1ccc(Nc2ccc(-c3ccc4c(c3)OCCO4)nn2)cc1	-	0	0	0	0	0
CC(C)NC[C@H](O)c1cc(O)cc(O)c1	-	-	-	-	-	0
COc1ccc(-c2noc(CCC(=O)NC3CCCCCC3)n2)cc1	0	-	0	-	0	0
O=C(N[C@@H](Cc1ccccc1)C(=O)OCc1ccccc1)c1nc[nH]c1C(=O)N1CCNCC1	0	0	-84	0	0	-
O=C(Nc1ccc(Cl)c(S(=O)(=O)N2CCCCC2)c1)c1cccnc1	0	-	0	-	14.1µM	-
COc1ccc(C(C)NC(=O)CN(c2cc(OC)ccc2OC)S(=O)(=O)c2ccccc2)cc1 (stereo not drawn)	0	0	0	0	-	-
O=C(NCC1OCCc2ccccc21)c1ccc(NC(=O)c2ccccc2Cl)cc1 (stereo not drawn)	14µM	0	?	0	?	0
COc1cccc(NC(=O)C2CCCN(c3ncnc4onc(C)c34)C2)c1 (stereo not drawn)	?	0	0	0	-	-
CCOc1ccccc1C1CC(=O)Nc2cc3c(cc21)OCO3 (stereo not drawn)	0	-	?	-	0	0
CCOC(=O)C1=CCN(S(=O)(=O)c2ccccc2[N+](=O)[O-])C1c1ccc(C)cc1 (stereo not drawn)	0	0	0	0	-	-
CCCCNCCOCCSc1ccc(Cl)cc1	0	-	0	-	7.9µM	?
COc1cc(C)c(CN2CCOc3ccc(C(O)c4cccnc4)cc3C2)cc1C (stereo not drawn)	0	0	-	0	-	-
CCN(CC)S(=O)(=O)c1ccc(N/N=C/c2cc(OC)c(OC)cc2OC)nc1	0	0	0	0	0	0
Cc1ccc2c(c1)-n1c(nc3ccccc3c1=O)C(Cc1ccc(O)cc1)NC2=O (stereo not drawn)	-	-	0	-	0	-
CCOC(=O)c1c(N)sc(C(=O)Nc2ccccc2)c1C	0	0	0	0	11.2µM	0
COC(=O)c1ccc(CSc2nnc3c(n2)[nH]c2ccccc23)cc1	0	0	?	0	0	0
CCOc1ccccc1CNC(=O)C1CCN(c2nn3cc(-c4ccc(F)cc4)nc3s2)CC1	0	0	+	0	-	-
COc1ccc(OCCSc2nc(-c3ccccc3)cc(=O)[nH]2)cc1	0	0	?	0	0	0
CCN1C(=O)/C(=C/N(C(C)=O)c2ccccc2)N(c2ccccc2)C1=S	32µM	0	0	0	0	0
CCOC(=O)CN1C(=O)N[C@@H](c2ccccc2)[C@H](C(C)=O)[C@H]1C	0	0	-102.6	0	0	0[12.9 µM]
CCN(CC)C1CCN(C(=O)c2cnn(-c3nccc(-c4ccccc4OC)n3)c2-c2ccco2)C1 (stereo not drawn)	0	0	-	0	-	-
COc1cccc(N/C(SCc2ccccc2C)=C(/C#N)C(=O)NCc2cccs2)c1	0	0	-80	0	0	0
C/C(=N\NC(=O)c1nnn(-c2nonc2N)c1CN(C)c1ccccc1)c1ccc(O)cc1	0	-	-60.5	-	0	0
CC1CCN(C(=O)CSc2nnc(CNC(=O)c3ccc(F)cc3)o2)CC1	0	0	0	0	-	-
